The record followed here is PubChem BioAssay.

One may read the inhibition as the share of the control response that was lost under treatment.

The structures appear in SMILES notation. Unmarked numbers belong to inactive results. The rule behind the calls is not given here.

In the assay the target is Pantothenate synthetase (Mycobacterium tuberculosis (strain ATCC 25618 / H37Rv)) (UniProt P9WIL5). The assay can be described thus: Coupled enzyme confirmation of inhibitors against recombinant Mtb PanC (AID 375).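 Note: 0% = full reaction with vehicle and 100% = no enzyme background.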 The note with it: coupled enzyme assay; at 10 µM, hits give high values.
Sequence of Pantothenate synthetase (Mycobacterium tuberculosis (strain ATCC 25618 / H37Rv)) (P9WIL5 whole entry, looked up): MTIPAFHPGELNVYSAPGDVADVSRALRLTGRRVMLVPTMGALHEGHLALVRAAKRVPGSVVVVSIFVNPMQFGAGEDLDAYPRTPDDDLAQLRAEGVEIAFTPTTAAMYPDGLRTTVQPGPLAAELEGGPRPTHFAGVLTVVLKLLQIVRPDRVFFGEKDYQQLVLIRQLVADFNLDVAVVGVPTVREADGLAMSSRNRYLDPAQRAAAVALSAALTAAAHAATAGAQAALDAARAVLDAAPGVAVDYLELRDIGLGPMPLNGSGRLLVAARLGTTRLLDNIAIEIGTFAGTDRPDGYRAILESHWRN
Take `CCc1ccc(NS(=O)(=O)c2ccc3[nH]cc(C(=O)N4CCCCC4)c(=O)c3c2)cc1`: the inhibition was 0%.
In the case of `CCOC(=O)c1c(C(F)(F)C(F)(F)C(F)(F)C(F)(F)F)n[nH]c1C`, the inhibition is 8%.
In the case of `O=C(Cc1cccs1)N(c1ccccc1)C1C=CS(=O)(=O)C1` (stereo not drawn), the inhibition is 3%.
With `CCn1c(=O)n(CC(=O)NCc2ccccc2OC)c(=O)c2ccccc21`, the inhibition is 12%.
`COc1cc(OC)c(C(=O)Nc2ncn[nH]2)cc1OC`: the inhibition was 0%.
For `O=C1CCCC2=C1C(c1cccs1)n1nc(SCc3ccccc3F)nc1N2` (stereo not drawn), the inhibition is 0%.
The result for `O=C(O)CCN(CCC(=O)O)c1nnc(SCc2ccccc2)s1` reads 2%; that for `CCSc1ccccc1C(=O)Nc1cccc(OC)c1`, 0%; that for `O=C(CN1C(=O)CCS(=O)(=O)c2ccccc21)Nc1cccc(F)c1`, 5%.
The result for `COc1ccc(-c2noc(CCC(=O)NCCCN3CCC(Cc4ccccc4)CC3)n2)cc1` reads 0%; that for `Cc1ccccc1NC(=O)C1CCCN(S(=O)(=O)c2cnc[nH]2)C1` (stereo not drawn), 2%; that for `Cn1c(=O)[nH]c2cc3ccccc3cc21`, 0%.
For `c1ccc(-c2nc3nonc3c3nc4ccccc4n23)cc1`, the inhibition was 2%.
For the molecule `Cn1c(CN2CCOCC2)nc2cc(NC(=O)c3ccccc3Cl)ccc21`, the inhibition was 5%.
The figure for `O=C(NCCCn1ccnc1)c1csc2ccccc12` is 7%.
The result for `CC(C)Cc1ccc(C(C)C(=O)O)cc1` (stereo not drawn) reads 0%; that for `Cc1cc2c(cc1C)C(=O)NC(C)(C)C2`, 0%.
For the molecule `CN(C)CCCN1c2ccccc2Sc2ccccc21`, the inhibition was 0%.
